Experimental data published in PubChem BioAssay (Tox21).
Calls of active or inactive are those of the source. Calls follow the shape of the dose curve; as a rule, active = well fitted curve in the direction sought with a large enough effect in the repeat runs; inconclusive = weak or mixed curves; inactive = flat fitted curve, though single readings scatter.

Assay: qHTS assay to test for compound auto fluorescence at 460 nm (blue) in HepG2 cell free culture (AID 720685)
Details: Cell-free culture medium, blue autofluorescence 405/460 nm; series mostly up to 46 µM
Text: U.S. Tox21 Program National Center for Advancing Translational Sciences [NCATS] NIH Chemical Genomics Center [NCGC] U.S. Environmental Protection Agency [EPA] National Institutes of Environmental Health Sciences [NIEHS] National Toxicology Program [NTP] U.S. Food and Drug Administration [FDA] Tox21 Assay Overview: Compound auto fluorescence often interferes with screening of the compound library against various biological targets and signaling pathways. Some of these compounds may have fluorophoric properties. Such properties may interfere with the assay outputs resulting in false positives and/or negatives. To decrease such complications and ensure the compound activities are relevant in terms of biological response, the Tox21 10K compound library was screened for auto fluorescence. From the fluorophores used as reporter signals in our screening assays, the auto fluorescence equivalencies of compounds against three fluorophores have been evaluated: Triamterene, Fluorescein and Rose Bengal sodium for blue, green and red fluorescence, respectively. The fluorescence intensities were measured using Excitation/Emission wavelengths at 405/460nm, 485/535nm and 540/590nm for blue, green and red labels, respectively. This assay includes the blue fluorescence data.
Tox21 Assay Protocol Summary: 5 uL of culture medium (MEM containing 10% FBS) per well was dispensed into black wall/clear bottom 1536-well plates using a Multidrop Combi Dispenser (ThermoFisher Scientific, Waltham, MA). After 23 nL compound or DMSO vehicle was transferred into assay plate by a pintool work station (Kalypsys, San Diego, CA), fluorescence intensities in the assay plates were measured by an Envision (PerkinElmer, Shelton, CT) plate reader using three labels for measuring blue, green and red fluorescence at […] 460, 535 and 590nm respectively.
For `C[C@@H]1C/C=C/C=C/C=C/C=C/[C@H](O[C@@H]2O[C@H](C)[C@@H](O)[C@H](N)[C@@H]2O)C[C@@H]2O[C@](O)(C[C@@H](O)C[C@H]3O[C@@H]3/C=C/C(=O)O1)C[C@H](O)[C@H]2C(=O)O`, the outcome was “inactive”. With `CCN(CC)Cc1cc(Nc2ccnc3cc(Cl)ccc23)ccc1O` the outcome was “inactive”. For `CN(C)CCOc1ccccc1Cc1ccccc1` (tested in a mixture with another compound), the outcome was “inactive”. With `Cc1ccc(C2(O)CCN(CCCC(=O)c3ccc(F)cc3)CC2)cc1` the outcome was “inactive”. In the case of `Cn1cc(NC(=O)c2cc(NC(=O)c3cc(NC=O)cn3C)cn2C)cc1C(=O)NCCC(=N)N`, the outcome is reported as “inactive”. For `C[C@H]1[C@@H](OC(=O)CCC(=O)O)O[C@@H]2OC3(C)CC[C@H]4[C@H](C)CC[C@@H]1[C@@]24OO3`, the outcome was “inactive”. In the case of `O=C(O)c1c(Cl)c(Cl)c(Cl)c(Cl)c1-c1c2cc(I)c(=O)c(I)c-2oc2c(I)c(O)c(I)cc12`, the outcome is reported as “inactive”. For `CC[C@]1(O)CC2CN(CCc3c([nH]c4ccccc34)[C@@](C(=O)OC)(c3cc4c(cc3OC)N(C)[C@H]3[C@@](O)(C(N)=O)[C@H](O)[C@]5(CC)C=CCN6CC[C@]43[C@@H]65)C2)C1` (stereo not given in full), the outcome was “inactive”. For `CC(=O)OC[C@H]1O[C@@H](O[C@H]2[C@H](O)[C@@H](OC(=O)c3ccccc3C(=O)O)[C@H](O)O[C@@H]2COC(C)=O)[C@H](O)[C@@H](OC(=O)c2ccccc2C(=O)O)[C@@H]1O`, the outcome was “inactive”. With `CC(C)(CO)[C@@H](O)C(=O)NCCCC(=O)O` the outcome was “inactive”. With `C[C@]12C=CC(=O)N[C@@H]1CC[C@@H]1[C@@H]2CC[C@]2(C)[C@@H](C(=O)Nc3cc(C(F)(F)F)ccc3C(F)(F)F)CC[C@@H]12` the outcome was “inactive”. For `O=C(OC1C[C@@H]2CC3C[C@H](C1)N2CC3=O)c1c[nH]c2ccccc12` (stereo not given in full), the outcome was “inactive”. In the case of `CCCc1ccc(C(=O)O)cc1`, the outcome is reported as “inactive”. In the case of `COC(=O)C1=C(C#N)NC(C)=C(C(=O)OC(C)C)C1c1cccc([N+](=O)[O-])c1` (stereo not given), the outcome is reported as “inactive”. For `C[C@]12CC[C@@H]3c4ccc(O)cc4CC[C@H]3[C@@H]1CC[C@@H]2OP(=O)(O)O`, the outcome was “inactive”. For `O=S(=O)(O)Oc1ccc(C(c2ccc(OS(=O)(=O)O)cc2)c2ccccn2)cc1`, the outcome was “inactive”. In the case of `CN1CCCC(CN2c3ccccc3Sc3ccccc32)C1` (stereo not given), the outcome is reported as “inactive”. For `N[C@H](CC(=O)O)C(=O)O`, the outcome was “inactive”. For `C[C@H]1C[C@@H]2[C@H]([C@@H](O)C[C@@]3(C)[C@H]2CC[C@]3(O)C(=O)COC(=O)CCC(=O)O)[C@@]2(C)C=CC(=O)C=C12`, the outcome was “inactive”. In the case of `COc1cc2c(cc1OC)[C@@H](c1ccccc1)CN(C)CC2`, the outcome is reported as “inactive”. With `CC(=O)O[C@H]1C[C@@]2(C)[C@@H](C[C@@H](O)[C@H]3[C@@]4(C)CC[C@@H](O)[C@@H](C)[C@@H]4CC[C@@]32C)/C1=C(\CCC=C(C)C)C(=O)O` the outcome was “inactive”. For `CC1(C)S[C@@H]2[C@H](NC(=O)C(C(=O)O)c3ccsc3)C(=O)N2[C@H]1C(=O)O` (stereo not given in full), the outcome was “inactive”. For `CCC(=O)c1ccc2c(c1)N(CCCN1CCN(CCO)CC1)c1ccccc1S2`, the outcome was “inactive”. With `CCC(=O)OCC(=O)[C@@]1(OC(=O)CC)[C@H](C)C[C@H]2[C@@H]3CCC4=CC(=O)C=C[C@]4(C)[C@@]3(F)[C@@H](O)C[C@@]21C` the outcome was “inactive”. For `CCCOc1cc(N)ccc1C(=O)OCCN(CC)CC`, the outcome was “inactive”. With `NC(=O)Oc1ccc(Cc2ccccc2)cc1` the outcome was “inactive”. In the case of `CCCCCCCCCCCCCCCC(=O)OC[C@@H](NC(=O)C(Cl)Cl)[C@H](O)c1ccc([N+](=O)[O-])cc1`, the outcome is reported as “inactive”. With `CCCCCCCCCCCCCCCC(=O)OC[C@@H](O)[C@H]1OC[C@H](O)[C@H]1O` the outcome was “inactive”. With `CCCCCCC(=O)O[C@H]1CC[C@H]2[C@@H]3CCc4cc(O)ccc4[C@H]3CC[C@]12C` the outcome was “inactive”. In the case of `CC[C@@H]1/C=C(\C)C[C@H](C)C[C@H](OC)[C@H]2O[C@@](O)(C(=O)C(=O)N3CCCC[C@H]3C(=O)O[C@H](/C(C)=C/[C@@H]3CC[C@@H](Cl)[C@H](OC)C3)[C@H](C)[C@@H](O)CC1=O)[C@H](C)C[C@@H]2OC`, the outcome is reported as “inactive”. With `CC[C@@]1(O)C(=O)OCc2c1cc1n(c2=O)Cc2cc3c([N+](=O)[O-])cccc3nc2-1` the outcome was “inactive”. With `CC(=O)N[C@@H](C=O)[C@@H](O)[C@H](O)[C@H](O)CO` the outcome was “inactive”. For `COc1ccc2c(=O)c(C)c(-c3ccccc3)oc2c1CN(C)C`, the outcome was “inactive”. With `CCC(=O)NS(=O)(=O)c1ccc(-c2c(-c3ccccc3)noc2C)cc1` the outcome was “inactive”. In the case of `C#C[C@]1(OC(C)=O)CC[C@H]2[C@@H]3CCC4=CC(=O)CC[C@@H]4[C@H]3CC[C@@]21C`, the outcome is reported as “inactive”. For `CC(C)(C)CC(=O)OCC(=O)[C@@]12OC(C)(C)O[C@@H]1C[C@H]1[C@@H]3CCC4=CC(=O)C=C[C@]4(C)[C@@]3(F)[C@@H](O)C[C@@]12C`, the outcome was “inactive”. With `O=C(O)[C@@H](O)[C@H](O)[C@H](O)[C@@H](O)C(=O)O` (tested in a mixture with another compound) the outcome was “inactive”. In the case of `O=[N+]([O-])O[C@@H]1CO[C@H]2[C@@H]1OC[C@@H]2O`, the outcome is reported as “inactive”. In the case of `O=C(/C=C/c1cccc(F)c1)NC1CC1`, the outcome is reported as “inactive”. For `CCOC(=O)C1=C(COCCN)NC(C)=C(C(=O)OC)C1c1ccccc1Cl` (stereo not given), the outcome was “inactive”.
